In the supplement of paper PMC10981050:
Several values for one entry are separate records, joined by “and”; a condition that tells them apart may be missing. Identical values can stand only once. Counter-ions that a name gives are not always drawn.

How the values were obtained:
Assay in all cases: cell viability relative to vehicle control; higher = less cytotoxic
Conditions in all cases: 10 µM
K562 = system: K562
Outline: (§1)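 Each screen used CRISPR-edited mutant and wild-type clones from four leukaemia lines. Compounds were acoustically dispensed at a single 10 µM dose, and CellTiter-Glo luminescence was read after 48 h with the supernatant first removed. Viability was analysed in Genedata Screener and given as percent of the on-plate vehicle control.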

MARIMO = system: MARIMO
Outline: as §1

MOLM14 = system: MOLM14
Outline: as §1

OCI-AML2 = system: OCI-AML2
Outline: as §1

Compound	cell viability (K562; SRSF2 genotype: SRSF2 P95H/wt)	cell viability (K562; SRSF2 genotype: SRSF2 wt/wt) [%]	cell viability (MARIMO; SRSF2 genotype: SRSF2 P95H/wt) [%]	cell viability (MARIMO; SRSF2 genotype: SRSF2 wt/wt) [%]	cell viability (MOLM14; SRSF2 genotype: SRSF2 P95H/wt) [%]	cell viability (MOLM14; SRSF2 genotype: SRSF2 wt/wt) [%]	cell viability (OCI-AML2; SRSF2 genotype: P95H/wt) [%]	cell viability (OCI-AML2; SRSF2 genotype: wt/wt) [%]
O=C1/C(=C/c2cccs2)CC/C1=C\c1cccs1	99.2% and 106%	110	96.2	104	105	99.2	109	86
CC(C)Oc1ccc(-c2nn([C@@H](C)c3oc4ccc(F)cc4c(=O)c3-c3cccc(F)c3)c3ncnc(N)c23)cc1F	89.1% and 94.3%	87.6	84.8	94.9	77	71.8	67.4	72.3
CN1CCN(C(=O)c2ccc(-c3ccc4c(C=O)c(O)ccc4c3)s2)CC1	68.3% and 74.8%	71.6	66.8	53.4	73.2	76.8	72.9	79.5
CC(C)C[C@H](NC(=O)CNC(=O)c1cc(Cl)ccc1Cl)B1OC(=O)CC(CC(=O)O)(C(=O)O)O1 (stereo partly drawn) [Ixazomib Citrate (MLN9708)]	2.32% and 2.83%	4.01	0.72	2.45	0.35	0.36	0.42	1.49
Cc1ccccc1N1C(=O)c2cc(S(N)(=O)=O)c(Cl)cc2NC1C (stereo not drawn) [Metolazone (Zaroxolyn)]	104% and 99.9%	96.7	96	99.7	99.5	97	101	98.3
Cc1nc(C(=O)NCC(=O)O)c(O)c2ccc(Oc3ccccc3)cc12 [Roxadustat (FG-4592)]	89.4% and 79.4%	85.7	79.1	82.7	88.5	84.3	83.9	87.5
Oc1ccc(-c2nc(-c3ccc(F)cc3)c(-c3ccncc3)[nH]2)cc1	89.5% and 96.2%	93.5	101	113	97.9	97.3	99.7	106
CC(C)(Oc1ccc(Cl)cc1)C(=O)OCCOC(=O)c1cccnc1 [Etofibrate]	96% and 91.7%	95.4	93.2	100	94.7	101	83.5	77.5
Cc1cc(OCCCS(C)(=O)=O)cc(C)c1-c1cccc(COc2ccc3c(c2)OC[C@H]3CC(=O)O)c1	92.7% and 94.6%	91.3	93.2	104	94.3	98.2	85	101
C[C@@H](O)[C@H]1C(=O)N2C(C(=O)O)=C([C@H]3CCCO3)S[C@H]12 [Faropenem Sodium]	89.8% and 77.8%	82	88.3	94.3	88.3	90.3	87.1	97.4
CCOC(=O)NCCCC(=O)NCCc1ccccc1	102% and 97.9%	98.8	105	109	100	105	108	106
CC1(C)OC[C@@H](COC(=O)CCc2ccc(OC[C@@H](O)CNCCNC(=O)N3CCOCC3)cc2)O1 [Landiolol hydrochloride]	93.9% and 87.6%	101	97.6	92.6	97.6	98.2	98.3	102
COc1cc(/C=C/C(=O)N2CCN(CC(=O)N3CCCC3)CC2)cc(OC)c1OC [Cinepazide maleate]	102% and 105%	99.2	99.5	106	106	105	106	108
C[C@@H](c1nc(-c2ccc(C#N)cc2)cs1)[C@](O)(Cn1cncn1)c1cc(F)ccc1F [Isavuconazole]	45.7% and 47.6%	48.5	39.3	33	44.8	26	38.7	28
NC(=O)CCCSc1nc(N)nc(-c2c(Cl)cc3c4c(cccc24)COC3)n1	18.9% and 27.3%	22.6	29.3	24.6	2.36	2.58	16.6	19.6
CN1C(N)=N[C@](C)(c2cc(NC(=O)c3ccc(F)cn3)ccc2F)CS1(=O)=O [Verubecestat (MK-8931)]	92.7% and 98.7%	98.3	88.9	96.1	94.4	100	99.9	97.1
C[C@H](Oc1ccc(S(C)(=O)=O)cc1C(=O)N1CCN(c2ncc(C(F)(F)F)cc2F)CC1)C(F)(F)F	105% and 98.9%	95	97.1	107	97.3	105	101	104
COc1cc(C[C@H](C)[C@H](C)Cc2ccc3c(c2)OCO3)ccc1O [Anwuligan]	88.8% and 87%	87.9	87	94.9	88.3	83.1	76.8	83.5
c1ccc(-c2ccc(C(c3ccccc3)n3ccnc3)cc2)cc1 (stereo not drawn) [Bifonazole]	82.3% and 83.9%	79.7	81.4	87.7	84.5	94.2	83.9	82.7
CNS(=O)(=O)CCc1ccc2[nH]cc(C3CCN(C)CC3)c2c1 [Naratriptan HCl]	104% and 100%	104	97.3	110	107	104	102	113
CCC1(c2c[nH]cn2)Cc2ccccc2C1 [Atipamezole hydrochloride]	90.5% and 99.4%	104	92.4	99.1	96.2	99.7	98.5	95.2
